IDE exosite FP: exo-site inhibitors of human IDE, primary screen, biochemical, fluorescence anisotropy, probe displacement; purified IDE, FL-6b probe fluorescence polarization; hits give low values; z-score at 20 µM; 17,000 compounds, 6.3% hits; AID 1259349, 2017;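 active means z-score of -3 or lower, meaning strong loss of probe binding signal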;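 further: His-tagged human IDE residues 42-1019 made in E. coli with 30 nM FL-6b probe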
Active calls of the source: *; ! = not confirmed by another sample. The entries come from a sample that favours hits as a whole.

SMILES	IDE exosite FP
COc1ccc2c3c([nH]c2c1)[C@@H](CO)N(C(=O)Nc1ccc(F)cc1)CC31CN(S(=O)(=O)c2ccc(C)cc2)C1	-0.72
COc1cccc(C#Cc2ccc([C@H]3[C@H](CO)N4C(=O)CN(C(=O)Cc5ccccc5)C[C@@H]34)cc2)c1	-0.11
Cc1ccccc1-c1ccc(C2[C@@H]3CN(S(=O)(=O)c4ccccc4)C[C@H]2N3)cc1 (some centres not stated)	-10*
C/C=C/c1ccc([C@@H]2[C@@H](CO)N3C(=O)CN(C(=O)c4cnccn4)C[C@H]23)cc1	1.5
COc1cccc(-c2ccc([C@H]3[C@H]4CN(C(=O)CN5CCOCC5)CC(=O)N4[C@H]3CO)cc2)c1	-3
CCC(=O)N(C)C[C@@H]1[C@@H](c2ccccc2)[C@H](CO)N1Cc1cccnc1	0.0078
CCC(=O)N1CCCCN2[C@H](CO)[C@H](c3ccc(C#Cc4cccnc4)cc3)[C@@H]2C1	-10*
Cc1ccccc1-c1ccc([C@@H]2[C@@H](CO)N3CCCCN(C(=O)Nc4ccccc4)C[C@@H]23)cc1	1.2
CN(C)CC(=O)N1CCCCN2[C@H](CO)[C@H](c3ccc(/C=C/c4ccccc4)cc3)[C@H]2C1	-11*
CCCNC(=O)N1CC(=O)N2[C@H](C1)[C@@H](c1ccc(-c3ccc(F)cc3)cc1)[C@@H]2CO	0.76
COc1cccc(-c2ccc([C@@H]3[C@@H](CO)N4CCCCN(C(=O)c5ccc(F)cc5)C[C@H]34)cc2)c1	-1.7
CC(C)NC(=O)N1CC(=O)N2[C@H](C1)[C@H](c1ccc(/C=C/c3ccccc3)cc1)[C@@H]2CO	-3.8*
O=C(c1ccc(F)cc1)N1CC(=O)N2[C@H](C1)[C@@H](c1ccc(-c3ccccc3)cc1)[C@@H]2CO	0.13
COc1ccc(-c2ccccc2[C@H]2[C@@H](C#N)N(C(=O)NC3CCCCC3)[C@H]2CO)cc1	1.3
CCCC#Cc1ccc([C@@H]2[C@@H](CO)N3CCCCN(S(C)(=O)=O)C[C@H]23)cc1	2.2
C/C=C/c1ccc(C2[C@H]3CNC[C@@H]2N3S(=O)(=O)c2cn(C)cn2)cc1 (some centres not stated)	3.9
COc1ccc(C#Cc2ccc([C@H]3[C@@H](CO)N4C(=O)CN(C(=O)c5cccnc5)C[C@@H]34)cc2)cc1	-0.96
COCC(=O)N(C)C[C@H]1[C@H](c2ccccc2)[C@@H](CO)N1C(=O)Cc1ccncc1	2
COc1cccc(CNC(=O)[C@H]2[C@H](CO)[C@H]3Cn4c(ccc(C5=CCCC5)c4=O)[C@@H]2N3)c1	0.59
COc1cccc(-c2ccc([C@@H]3[C@@H](C#N)N(C(=O)c4ccccn4)[C@@H]3CO)cc2)c1	-5*
Cc1cccc(-c2ccc([C@H]3[C@H](CO)N4CCCCN(CCC(F)(F)F)C[C@@H]34)cc2)c1	-0.21
CCC(=O)N1CCCCN2[C@H](C1)[C@@H](c1ccc(C#Cc3ccccc3F)cc1)[C@@H]2CO	-6.5*
O=C(c1ccccc1)N1CC(=O)N2[C@H](CO)[C@@H](c3ccc(C#Cc4ccccc4)cc3)[C@H]2C1	3.1
CN(C)C(=O)c1cccc(-c2ccc([C@H]3[C@@H](C#N)N(C(=O)C4CCC4)[C@H]3CO)cc2)c1	3.9
CO[C@@H]1CN(C)C(=O)c2cc(NC(C)=O)ccc2OC[C@@H](C)N(S(C)(=O)=O)C[C@H]1C	0.24
SMILES	IDE exosite FP
CN(C)C(=O)c1ccc(-c2ccc([C@@H]3[C@@H](C#N)N(C(=O)Nc4ccccc4F)[C@H]3CO)cc2)cc1	2.6
O=C(c1ccccc1)N1CC(=O)N2[C@H](C1)[C@H](c1ccc(C#Cc3ccccc3)cc1)[C@@H]2CO	-4.3*
O=C(Cc1ccncc1)NCC[C@@H]1CC[C@@H](NS(=O)(=O)c2ccccc2Cl)[C@@H](CO)O1	1.8
O=C(Nc1cccc(F)c1)N1CCCCN2[C@H](CO)[C@H](c3ccc(C#Cc4cccnc4)cc3)[C@@H]2C1	-1.6
CN(C)C(=O)c1cccc(-c2ccc([C@@H]3[C@@H](CO)N4CCCCN(CCC(F)(F)F)C[C@H]34)cc2)c1	1.4
Cc1cccc(-c2ccc([C@@H]3[C@H]4CN(S(=O)(=O)c5cccc(F)c5)CC(=O)N4[C@H]3CO)cc2)c1	-1.7
OC[C@H]1[C@@H](c2ccc(-c3ccc(F)cc3)cc2)[C@@H]2CN(Cc3ccncc3)CCCCN12	4.7
O=C(C1CCOCC1)N1C[C@@H]2N[C@H](C1)C2c1ccc(-c2ccccc2F)cc1 (some centres not stated)	-3*!
O=C(Nc1cc(F)ccc1F)N1CCCCN2[C@H](CO)[C@H](c3ccc(-c4ccncc4)cc3)[C@H]2C1	3.7
CC(C)NC(=O)N(C)C[C@H]1Oc2ccc(NC(=O)Cc3ccccc3)cc2CC(=O)N([C@H](C)CO)C[C@@H]1C	1.3
O=C(CN1CCOCC1)N1CCCCN2[C@H](C1)[C@H](c1ccc(-c3ccccc3)cc1)[C@@H]2CO	0.9
COc1ccc(C#Cc2ccc([C@H]3[C@H](CO)N4C(=O)CN(C(=O)c5ccccc5)C[C@@H]34)cc2)cc1	1.9
COC(=O)c1ccc(CN2CC(=O)N3[C@H](C2)[C@H](c2ccc(Br)cc2)[C@@H]3CO)cc1	4.6
O=C(Cc1ccccc1)N1CC(=O)N2[C@@H](CO)[C@H](c3ccc(Br)cc3)[C@@H]2C1	-2.5
CO[C@@H](CN(C)C(=O)c1ccccc1F)[C@H](C)CN([C@@H](C)CO)S(=O)(=O)c1ccc(F)cc1	1.4
O=C(Nc1ccccc1)N1CCCCN2[C@H](CO)[C@@H](c3ccc(C#CC4CC4)cc3)[C@H]2C1	0.75
COc1ccc(NC(=O)N2CC(=O)N3[C@H](C2)[C@H](c2ccc(C4=CCCC4)cc2)[C@@H]3CO)cc1	1.7
CCS(=O)(=O)N1CCCCN2[C@@H](CO)[C@@H](c3ccc(-c4ccccc4C)cc3)[C@@H]2C1	-14*
O=C(NC1CCCC1)N1[C@@H]2CNC[C@H]1C2c1ccc(-c2cccnc2)cc1 (some centres not stated)	-0.49
O=C(Nc1ccccc1)N1CCCCN2[C@H](CO)[C@H](c3ccc(-c4ccncc4)cc3)[C@@H]2C1	1.2
CCCC#Cc1ccc([C@@H]2[C@@H](CO)N3CCCCN(S(=O)(=O)c4ccccc4C)C[C@H]23)cc1	5.2
O=C(c1ccncc1)N1CCCCN2[C@@H](CO)[C@@H](c3ccc(-c4ccccc4)cc3)[C@@H]2C1	-0.96
COc1ccccc1C#Cc1ccc([C@H]2[C@@H](C#N)N(C(=O)C3CC3)[C@@H]2CO)cc1	-5.3*
CC(C)C#Cc1ccc([C@@H]2[C@H](CO)N3C(=O)CN(C(=O)c4ccc5c(c4)OCO5)C[C@@H]23)cc1	-1.3
O=C(c1ccccn1)N1CC(=O)N2[C@H](CO)[C@H](c3ccc(C#CCc4ccccc4)cc3)[C@@H]2C1	-1.8
COc1ccc(-c2ccc([C@@H]3[C@@H](CO)N4C(=O)CN(C(=O)C5CCOCC5)C[C@H]34)cc2)cc1	1.6
CCS(=O)(=O)N1CC(=O)N2[C@H](C1)[C@@H](c1ccc(-c3ccc(C)cc3)cc1)[C@@H]2CO	0.29
O=C(NC[C@H]1[C@H](c2ccccc2)[C@H](CO)N1CC1CCCC1)c1cccnc1	3.1
COc1cccc(S(=O)(=O)Nc2ccc3c(c2)[C@H]2C[C@H](CC(=O)NC4CCCCC4)O[C@H](CO)[C@H]2O3)c1	-0.21
CN(C)CC(=O)N1CCCCN2[C@@H](CO)[C@@H](c3ccc(-c4cncnc4)cc3)[C@@H]2C1	0.079
